Consider three molecules from PubChem BioAssay (NCI).

About 83,000 compounds went through this panel and 20% of them were active in at least one assay; those are over-represented in the sample as a whole.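 Activity criterion: percent growth below 10, measured after cells in 96-well plates were exposed to a single compound concentration for 48 hours.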 Unmarked numbers belong to inactive results.

This experiment concerns MDA-MB-468 breast. Briefly: NCI-60 one-dose screen, 48 h (100 = growth as untreated, 0 = no growth, -100 = all killed). Conditions: 10 µM unless noted.
As for `COc1ccc(-c2nc3c(c(-c4ccccc4)nn3-c3ccccc3)c(-c3ccc(N4CCN(C)CC4)cc3)c2C#N)cc1`, the growth is 79.2%.

Turning to `CN(C)c1ncc(-c2ccc(C(F)(F)F)cc2)c(NC2CCCCCC2)n1`, the growth is 29.5%.

In the case of `O=c1[nH]c(-c2ccc(Cl)cc2)cn1-c1ccc(-n2cc(-c3ccc(Cl)cc3)[nH]c2=O)cc1`, the growth was 103%.
